Screening data as filed in PubChem BioAssay.
12-LOX inh – inhibitors of human 12S-lipoxygenase ALOX12; P18054; purified 12hLO, xylenol orange hydroperoxide absorbance; Potency, µM (top dose mostly 108 µM), without a hit: top-dose activity change, negative = inhibition, usual class: inhibitors; 580,000 compounds, 1.1% hits; AID 1671190; note: potency is the fitted concentration of half-maximal effect
Target sequence (P18054 whole entry, looked up): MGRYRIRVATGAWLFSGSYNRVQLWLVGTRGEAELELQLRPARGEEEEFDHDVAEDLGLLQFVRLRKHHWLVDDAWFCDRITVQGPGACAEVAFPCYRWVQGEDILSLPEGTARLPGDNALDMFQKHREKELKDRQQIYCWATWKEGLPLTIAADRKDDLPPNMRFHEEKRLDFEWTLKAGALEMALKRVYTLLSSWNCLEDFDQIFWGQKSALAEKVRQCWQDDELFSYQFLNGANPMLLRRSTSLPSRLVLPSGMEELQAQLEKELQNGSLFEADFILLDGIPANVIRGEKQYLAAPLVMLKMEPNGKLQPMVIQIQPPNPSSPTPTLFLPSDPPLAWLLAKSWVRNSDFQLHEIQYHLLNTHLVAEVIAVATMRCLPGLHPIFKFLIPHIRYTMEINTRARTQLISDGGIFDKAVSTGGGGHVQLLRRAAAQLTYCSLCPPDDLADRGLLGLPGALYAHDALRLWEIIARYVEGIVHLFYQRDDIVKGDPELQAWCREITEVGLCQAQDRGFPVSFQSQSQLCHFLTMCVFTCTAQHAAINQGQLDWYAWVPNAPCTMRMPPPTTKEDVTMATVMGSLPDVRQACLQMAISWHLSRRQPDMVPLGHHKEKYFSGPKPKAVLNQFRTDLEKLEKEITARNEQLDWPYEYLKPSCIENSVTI
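Purified human 12hLO (150 nM final) in 25 mM Hepes, 0.01% Triton X-100, pH 7.0 was preincubated 15 min at room temperature with compound. Then 40 uM arachidonic acid was added, 30 min. Hydroperoxide was read by Fe-XO absorbance ratio 573/405 nm.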
DT40 TDP1 CPT – growth inhibition of DT40 Tdp1-/-;hTDP1 cells with camptothecin (screen for TDP1 inhibitors). chicken DT40 Tdp1-/-;hTDP1 cells + 20 nM CPT, ATP luminescence, 48 h. Potency, µM (series often up to 46.2 µM), inactives show at the highest dose activity change, negative = growth inhibition, hits mostly inhibitors. 420,000 compounds, 12% hits; note: potency is the fitted concentration of half-maximal effect; nearly all actives have a fitted effect of over 55% in size
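Chicken DT40 Tdp1-/- cells complemented with human TDP1, 400 cells/well, exposed to compounds plus 20 nM camptothecin for at least 48 h at 37 C; viability read as ATP content by CellTiter-Glo luminescence.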
HT1080-NT tox – kills 2HG-producing HT-1080-NT fibrosarcoma cells | HT-1080-NT fibrosarcoma viability, CellTiter-Glo ATP luminescence, 48 h | Potency, µM (titrated, usually from 46.1 µM), inactives show top-dose activity, negative = less viability, usual class: cytotoxic | 360,000 compounds, 1.6% hits | AID 686970;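 note: NT is the 2HG producing partner of a matched IDH1 knockdown line; potency is the fitted concentration of half-maximal effect; 0% = DMSO-treated cells and -100% = media-only wells without cells; nearly all actives have a fitted effect of over 55% in size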
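Read-out is CellTiter-Glo luminescence after 10 minutes at room temperature, following 48 hours' compound treatment of HT-1080-NT cells (750 cells/well, RPMI, 5% FBS, 37 degrees C).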
IL-1B inflam inh – inhibitors of inflammasome signaling (IL-1 beta secretion) | AID 743279 | activity change, % at 57.5 µM | THP-1 LPS/ATP IL-1B secretion, AlphaLISA, 16 h; active compounds read low | 360,000 compounds, 4.7% hits; in the data active = activity change below about -50%; inconclusive = mostly about -30% to -49%
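THP-1 cells pretreated 1 hr with compounds (up to 57.5 uM final), then stimulated with LPS (250 ng/mL final) plus ATP (1.25 mM final); secreted IL-1B measured by AlphaLISA after 16 hr, decreased signal indicating inhibition.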
HT1080 IDH1KD tx – toxicity to HT-1080 IDH1 knockdown cells (counter line); HT-1080 IDH1 knockdown viability, ATP luminescence, 48 h; Potency, µM (titrated, usually from 46.1 µM), for inactives: top-dose activity, negative = toxicity, usual class: cytotoxic; AID 686971; 360,000 compounds, 2% hits;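 note: potency is the fitted concentration of half-maximal effect; 0% = DMSO wells and -100% = cell-free medium wells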
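Using the IDH1-knockdown HT-1080 line run in the same batch and compound series as the NT line, viability after 48 h at 37 °C was determined by CellTiter-Glo luminescence and expressed as % activity.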
TDP1 cell noCPT – qHTS for Inhibitors of human tyrosyl-DNA phosphodiesterase 1 (TDP1): qHTS in cells in absence of CPT; DT40 Tdp1-/- hTDP1 cells, no CPT, ATP luminescence, 48 h; AID 686978, 2013; Potency, µM (series often up to 46.2 µM), inactives show top-dose activity change, negative = growth inhibition, hits mostly inhibitors; 420,000 compounds, 15% hits; note: potency is the fitted concentration of half-maximal effect; nearly all actives have a fitted effect of over 55% in size
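Compound effects on proliferation are scored in DT40 Tdp1-/-;hTDP1 cells in the absence of CPT. ATP levels (CellTiter-Glo luminescence) are recorded after a ≥48 hr, 37 °C incubation.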
* marks the source's active call; other numbers are inactive results; ? = inconclusive; nt = not tested or not shown. Only a selection was taken, and hits are over-represented in it overall. Unless noted, calls come from the whole dose curve; as a rule, active = well fitted curve in the direction sought with a large enough effect; inconclusive = small, poorly fitted or top-dose-only effect, or another doubt; inactive = no such curve, though single readings can be large; an effect the other way counts as inactive or inconclusive. Unless noted, % is set by controls: 0 for no effect and ±100 for the full control effect.

SMILES	12-LOX inh	DT40 TDP1 CPT	HT1080-NT tox	IL-1B inflam inh	HT1080 IDH1KD tx	TDP1 cell noCPT
CCCCCCCCCC1(CC(=O)OCC)SCCN1C(N)=O (stereo not given)	?	?	-4.8%	0.0	-16.6%	14.6µM*
C[C@H](NCc1c[nH]c2ccccc12)c1ccccc1	87.2%	20.6µM*	-10.6%	0.0	-0.2%	?
CC(C)Oc1ccc(Cc2cnc(=S)[nH]c2N)cc1	35.5µM*	-25.6%	3.4%	0.0	2.6%	?
c1ccc(Cn2nc(Cn3cncn3)nc2C2CCCCn3nnnc32)cc1 (stereo not given)	-8.6%	nt	nt	nt	nt	nt
CCC(C)NC(=O)CCN(CCCOC)C(=O)c1cc(C)oc1C (stereo not given)	69.8%	nt	nt	nt	nt	nt
COc1ccc(-c2ccc(/C=N/NC(=O)c3cccnc3)o2)c([N+](=O)[O-])c1	-3.0%	?	-0.4%	-8.1	8.3%	16.4µM*
CCC(=O)N1CCc2cc(Br)cc(S(=O)(=O)N3CCCC(C(=O)Nc4cccc(F)c4)C3)c21 (stereo not given)	-21.8%	23.1µM*	nt	nt	nt	18.4µM*
O=C(NCC1Cn2cccc2C(=O)N1Cc1ccccc1)c1ccc2ncccc2c1 (stereo not given)	16.0%	nt	nt	nt	nt	nt
Cc1ccc(/C=N/NC(=O)c2cccs2)s1	8.2%	-20.4%	-1.3%	-4.1	1.0%	-7.9%
O=C(Nc1ccc(S(=O)(=O)N2CCCCC2)cc1)c1ccc(CN2CCc3ccccc3C2)cc1	18.8%	10.3µM*	?	-2.6	?	4.61µM*
Cc1ccc(C(=O)Nc2cccc3cccnc23)cc1	29.3%	nt	nt	nt	nt	nt
Cc1cc(C(=O)OCC(=O)NC2CCS(=O)(=O)C2)c(C)n1-c1ccccc1 (stereo not given)	0.0%	?	-5.7%	-12.7	-4.3%	11.6µM*
C=CCC[C@H](Cc1ccc(F)cc1)C(=O)OC[C@H](Cc1c[nH]c2ccccc12)NC(=O)[C@H](CC=C)CC(=O)N(CCO)Cc1ccccc1	-11.4%	?	?	?	?	25.9µM*
CN(C)S(=O)(=O)c1ccc(C(=O)NCCSc2ccccc2)cc1	28.2%	-20.2%	-4.7%	-6.5	-9.7%	?
CC(=O)N1N=C(c2ccc(C)cc2)OC1c1ccc(Br)cc1 (stereo not given)	?	4.8%	-11.7%	-68.9*	-10.2%	-29.0%
CC(Nc1ccc(F)cc1F)C(=O)NC(=O)NC1CCCCC1 (stereo not given)	-22.7%	-1.3%	-2.8%	32.1	0.0%	-36.1%
COc1cccc(C(=O)N/N=C(\C)CC(=O)Nc2ccc(N(C)C)cc2)c1	7.0%	-0.4%	?	-88.7*	-23.3%	-2.3%
CC(NC(=O)C1CC1C)c1ccc2c(c1)CCCC2 (stereo not given)	-43.6%	nt	nt	nt	nt	nt
COc1ccc(COCC(O)CNC(=O)C2CC2)cc1 (stereo not given)	4.7%	nt	nt	nt	nt	nt
O=C(c1ccc(S(=O)(=O)Cc2ccccc2F)c([N+](=O)[O-])c1)N1CCCC1	2.7%	18.4µM*	?	-103.0*	?	?
O=C(NCc1ccco1)c1ccc(Cn2c(SCc3ccccc3)nc3cccnc32)cc1	-11.3%	4.11µM*	nt	nt	nt	25.9µM*
COc1ccc2ccc3cccc[n+]3c2c1	3.8%	4.6%	-12.3%	-7.7	-17.6%	-4.8%
CCCCCCN1C[C@H](O)[C@@H](n2cc(COC(=O)c3ccccc3)nn2)C[C@@H]1c1ccc(C)cc1	?	?	-18.5%	-4.3	-14.8%	16.4µM*
Cc1noc(C)c1S(=O)(=O)NC(=O)C1(C)CCN1C(=O)CC(c1ccccc1)c1ccccc1 (stereo not given)	?	9.2µM*	16.5%	0.5	19.2%	20.6µM*
O=C(NNC(=O)C1CCC(c2ccccc2)CC1)c1ccc(Br)cc1 (stereo not given)	-43.9%	nt	nt	nt	nt	nt
Cc1cc(C)cc(C(=O)NC(C)c2ccc(CC(C)C)cc2)c1 (stereo not given)	-8.4%	nt	nt	nt	nt	nt
C=CCN1CCN(c2ccc(C(F)(F)F)cn2)CC1	41.6%	nt	nt	nt	nt	nt
